This is an account of results in PubChem BioAssay (NCATS).

The structures appear in SMILES notation. “And” between values parts separate entries of the source, which are not always exact repeats. Equal values may be shown once. Records with an inconclusive call do not appear. The source made the active and inactive calls. Calls follow the shape of the dose curve; as a rule, active = well fitted curve in the direction sought with a large enough effect; inconclusive = small, poorly fitted or top-dose-only effect, or another doubt; inactive = no such curve, though single readings can be large; an effect the other way counts as inactive or inconclusive.

A short description of assay [1]: qHTS of pediatric cancer cell lines to identify multiple opportunities for drug repurposing: Primary screen for NB-EBc1 cells (AID 1347095). Also: potency is read from the fitted curve at half-maximal effect. Summed up: (§1)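 Plated cells (500-1,000 per well, growth media) were allowed to settle for 5 hours, treated with compound dilutions for 48 hours, then lysed with CellTiter-Glo for 15 min at room temperature before luminescence reading.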
(In qHTS, concentration-response curves come from the screen itself.)

A short description of assay [2]: qHTS of pediatric cancer cell lines to identify multiple opportunities for drug repurposing: Primary screen for U-2 OS cells (AID 1347096). Also: nearly all actives have a fitted effect of over 50% in size. In a few lines:
(§2)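 Viability after 48 h compound treatment at 37C, 500-1,000 cells/well, read as ATP luminescence with CellTiter-Glo. Primary screens used 11-point (MIPE, 0.78 nM-46 µM) or 8-point (NPC, 0.59 nM-46 µM) final concentrations; follow-up screens used 11-point dilutions.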

Assay [3] is described as follows: qHTS of pediatric cancer cell lines to identify multiple opportunities for drug repurposing: Primary screen for Saos-2 cells (AID 1347097). Also: nearly all actives have a fitted effect of over 40% in size. Also: potency is read from the fitted curve at half-maximal effect. Summed up: as §1
Assay [4] can be described thus: qHTS of pediatric cancer cell lines to identify multiple opportunities for drug repurposing: Primary screen for SK-N-SH cells (AID 1347098). Also: nearly all actives have a fitted effect of over 65% in size. Also: potency is read from the fitted curve at half-maximal effect. In a few lines: (§3)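 Cells (500-1,000/well) rested 5 h, then received compounds for 48 h; metabolically active cells were measured by CellTiter-Glo luminescence. Final concentrations spanned up to 46 µM (MIPE, 11-point) or 0.59 nM-46 µM (NPC, 8-point) in primary screens, 11-point in follow-ups.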

Assay [5] in a line: qHTS of pediatric cancer cell lines to identify multiple opportunities for drug repurposing: Primary screen for NB1643 cells (AID 1347099). Also: nearly all actives have a fitted effect of over 50% in size. Also: potency is read from the fitted curve at half-maximal effect. Summed up:
as §1

The nature of assay [6]: qHTS of pediatric cancer cell lines to identify multiple opportunities for drug repurposing: Primary screen for LAN-5 cells (AID 1347100). Also: potency is read from the fitted curve at half-maximal effect. Summed up: as §2
Assay [7] can be described thus: qHTS of pediatric cancer cell lines to identify multiple opportunities for drug repurposing: Primary screen for BT-12 cells (AID 1347101). Also: nearly all actives have a fitted effect of over 25% in size. Also: potency is read from the fitted curve at half-maximal effect. Summed up: as §3
A short description of assay [8]: qHTS of pediatric cancer cell lines to identify multiple opportunities for drug repurposing: Primary screen for Rh18 cells (AID 1347102). Also: nearly all actives have a fitted effect of over 65% in size. In a few lines: as §2
A short description of assay [9]: qHTS of pediatric cancer cell lines to identify multiple opportunities for drug repurposing: Primary screen for OHS-50 cells (AID 1347103). Also: nearly all actives have a fitted effect of over 40% in size. Also: potency is read from the fitted curve at half-maximal effect. In a few lines: as §3
Assay [10] in a line: qHTS of pediatric cancer cell lines to identify multiple opportunities for drug repurposing: Primary screen for RD cells (AID 1347104). Also: nearly all actives have a fitted effect of over 55% in size. Also: potency is read from the fitted curve at half-maximal effect. Summed up:
as §1

Assay [11] is described as follows: qHTS of pediatric cancer cell lines to identify multiple opportunities for drug repurposing: Primary screen for MG 63 (6-TG R) cells (AID 1347105). Also: nearly all actives have a fitted effect of over 50% in size. In a few lines: as §1
A short description of assay [12]: qHTS of pediatric cancer cell lines to identify multiple opportunities for drug repurposing: Primary screen for control Hh wild type fibroblast cells (AID 1347106).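 Also: series mostly up to about 46 µM; a drop in luminescence marks cytotoxicity and a rise apparent proliferation; nearly all actives have a fitted effect of over 55% in size.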 In a few lines: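 Cells (500-1,000/well) in growth media were settled 5 h at 37 degrees C, then given compounds for 48 h. Viability was read as CellTiter-Glo luminescence. Primary runs used MIPE at 11 points (0.78 nM-46 µM) and NPC at 8 points (0.59 nM-46 µM); follow-ups used 11 points.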

Assay [13] is described as follows: qHTS of pediatric cancer cell lines to identify multiple opportunities for drug repurposing: Primary screen for Rh30 cells (AID 1347107). Also: series mostly up to about 46 µM; nearly all actives have a fitted effect of over 75% in size. In a few lines:
as §2

A short description of assay [14]: qHTS of pediatric cancer cell lines to identify multiple opportunities for drug repurposing: Primary screen for Rh41 cells (AID 1347108).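 Also: series mostly up to about 46 µM; luminescence drop marks cytotoxic hits; nearly all actives have a fitted effect of over 70% in size.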 Summed up:
as §1

Assay [15] is described as follows: qHTS of pediatric cancer cell lines to identify multiple opportunities for drug repurposing: Confirmatory screen for NB1643 cells (AID 1347109). Also: potency is read from the fitted curve at half-maximal effect; nearly all actives have a fitted effect of over 45% in size. In a few lines: as §2
The nature of assay [16]: qHTS of pediatric cancer cell lines to identify multiple opportunities for drug repurposing: Confirmatory screen for A673 cells (AID 1347110). Also: potency is read from the fitted curve at half-maximal effect; nearly all actives have a fitted effect of over 65% in size. In a few lines:
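A673 cells at 500-1,000 cells/well were dosed 5 h after plating, in dilution series up to 46 uM final; primary runs used 8 or 11 points and confirmatory runs used 11 points. Viability was read by CellTiter-Glo luminescence after 48 h, against DMSO and 2.3 uM bortezomib controls.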

Assay [17] can be described thus: qHTS of pediatric cancer cell lines to identify multiple opportunities for drug repurposing: Confirmatory screen for SK-N-MC cells (AID 1347111).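 Also: potency is read from the fitted curve at half-maximal effect; cells exposed to compound for 48 h before the readout; nearly all actives have a fitted effect of over 70% in size.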 Summed up:
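SK-N-MC cells at 500-1,000 cells/well in growth media were pre-incubated 5 h, then exposed to compounds at 11-point dilutions for 48 h at 37 degrees C, 5% CO2. Viability was read as CellTiter-Glo luminescence.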

The nature of assay [18]: qHTS of pediatric cancer cell lines to identify multiple opportunities for drug repurposing: Confirmatory screen for LAN-5 cells (AID 1347113). Also: potency is read from the fitted curve at half-maximal effect; nearly all actives have a fitted effect of over 65% in size. Summed up:
as §2

Assay [19] in a line: qHTS of pediatric cancer cell lines to identify multiple opportunities for drug repurposing: Confirmatory screen for DAOY cells (AID 1347114). Also: nearly all actives have a fitted effect of over 65% in size. In a few lines:
(§4)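 Viability measured as metabolically active cells via CellTiter-Glo luminescence following 48 hours of compound exposure, 11-point dilutions in confirmatory testing. 500-1,000 cells/well plated 5 hours before dosing; controls were DMSO and 2.3 µM bortezomib.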

Assay [20] in a line: qHTS of pediatric cancer cell lines to identify multiple opportunities for drug repurposing: Confirmatory screen for SJ-GBM2 cells (AID 1347116). Also: nearly all actives have a fitted effect of over 60% in size. Summed up:
as §4

As for `O=P(O)(O)C(O)(Cc1cccnc1)P(=O)(O)O`, the Potency result in assay [1], in assay [2], in assay [3], in [4], in assay [5] and in assay [6] was “inactive” each time. For the same compound, the Potency result in [7], in assay [8], in assay [9], in assay [10], in [11] and in assay [12] was “inactive” throughout. Moreover, the Potency entry in assay [13] and in [14] was “inactive” throughout.

For the compound `CCn1cc(C(=O)O)c(=O)c2cc(F)c(N3CCN(C)CC3)cc21`, the Potency result in assay [1], in assay [2], in assay [3], in assay [4], in assay [5] and in assay [6] was “inactive” each time. Besides, the Potency result in [7], in assay [8], in assay [9], in assay [10], in assay [11] and in assay [12] was “inactive” throughout. In addition, the Potency result in assay [13] and in [14] was “inactive” each time.

Regarding `NC(=O)c1cccc(N)c1`, the Potency entry in assay [1], in assay [2], in [3], in [4], in assay [5] and in assay [6] was “inactive” each time. Further, the Potency entry in assay [7], in assay [8], in [9], in assay [10], in assay [11] and in assay [12] was “inactive” in each case. Moreover, the Potency entry in [14] was “inactive”.

Take `CC(C)(Sc1cc(C(C)(C)C)c(O)c(C(C)(C)C)c1)Sc1cc(C(C)(C)C)c(O)c(C(C)(C)C)c1`: the Potency result in [1], in assay [2], in assay [3], in assay [4], in [5] and in assay [6] was “inactive” in each case. Also, the Potency entry in assay [7], in [8], in assay [9], in assay [10], in assay [11] and in assay [12] was “inactive” in each case. The Potency entry in assay [13] and in assay [14] was “inactive” throughout.

In the case of `O=C(O)CSCC(=O)NC1CCSC1=O` (stereo not drawn), the Potency result in assay [1], in [2], in assay [3], in [4], in [5] and in assay [6] was “inactive” each time. Moreover, the Potency result in [7], in assay [8], in assay [9], in assay [10], in assay [11] and in assay [12] was “inactive” in each case. In addition, the Potency entry in assay [13] and in assay [14] was “inactive” each time.

Consider `NS(=O)(=O)c1cc2c(cc1Cl)NC(C(Cl)Cl)NS2(=O)=O` (stereo not drawn), for which the Potency result in assay [1], in assay [2], in [3], in assay [4], in assay [5] and in assay [6] was “inactive” each time. The Potency entry in assay [7], in assay [8], in [9], in [10], in assay [11] and in [12] was “inactive” in each case. For the same compound, the Potency result in [13] and in assay [14] was “inactive” in each case.

As to `N[C@@H](C(=O)N[C@@H]1C(=O)N2C(C(=O)O)=C(Cl)CS[C@H]12)c1ccccc1`, the Potency entry in [1], in [2], in [3], in [4], in assay [5] and in [6] was “inactive” in each case. The Potency entry in assay [7], in [8], in assay [9], in [10], in assay [11] and in [12] was “inactive” each time. The Potency result in [13] and in [14] was “inactive” in each case.

For the compound `CC(C)(C)C(=O)OCOP(=O)(COCCn1cnc2c(N)ncnc21)OCOC(=O)C(C)(C)C`, the Potency in assay [1] is 2.99 µM (active) and 662 nM (active); in [3], 26.6 µM (active) and 23.5 µM (active); in [4] it was 15.4 µM (active) and 27.1 µM (active); in assay [5], 11.9 µM (active) and 18.7 µM (active); in [6], 16.6 µM (active); in [7], 11 µM (active) and 17.2 µM (active). In addition, the Potency in assay [9] was 6.17 µM (active) and 30.6 µM (active); in assay [10] it was 23.5 µM (active); in [15] it was 8.27 µM (active); in [16], 4.65 µM (active); in assay [17] it was 0.329 µM (active); in [18] it was 9.27 µM (active). Besides, the Potency result in [2], in [8], in assay [11], in assay [12], in [13] and in assay [19] was “inactive” throughout. Also, in assay [20], the Potency entry was “inactive”.

Regarding `NCCCC(O)(P(=O)(O)O)P(=O)(O)O`, the Potency entry in assay [1], in assay [2], in [3], in [4], in assay [5] and in assay [6] was “inactive” each time. The Potency result in [7], in assay [8], in assay [9], in assay [10], in [11] and in assay [12] was “inactive” in each case. The Potency entry in [13] and in assay [14] was “inactive” throughout.

`Cc1cccc(Nc2ccncc2S(=O)(=O)NC(=O)NC(C)C)c1`: the Potency result in assay [1], in [2], in assay [3], in assay [4], in [5] and in [6] was “inactive” each time. For the same compound, the Potency result in assay [7], in [8], in [9], in assay [10], in [11] and in [12] was “inactive” throughout. Also, the Potency result in assay [13] and in assay [14] was “inactive” in each case.

Turning to `Cc1oc(=O)oc1CN1CCN(c2cc3c(cc2F)c(=O)c(C(=O)O)c2n3C(C)S2)CC1` (stereo not drawn), the Potency entry in assay [1], in [2], in assay [3], in [4], in assay [5] and in [6] was “inactive” in each case. Moreover, the Potency result in assay [7], in assay [8], in assay [9], in assay [10], in assay [11] and in assay [12] was “inactive” each time. Moreover, the Potency entry in assay [13] and in assay [14] was “inactive” in each case.

In the case of `C#CCN[C@@H]1CCc2ccccc21`, the Potency entry in [1], in assay [2], in [3], in assay [4], in [5] and in assay [6] was “inactive” each time. The Potency result in [7], in [8], in [9], in assay [10], in [11] and in assay [12] was “inactive” throughout. In addition, the Potency result in assay [13] and in assay [14] was “inactive” in each case.

With `Cn1c(=O)c2c(ncn2CC(O)CO)n(C)c1=O` (stereo not drawn), the Potency result in assay [1], in assay [2], in assay [3], in assay [4], in [5] and in assay [6] was “inactive” throughout. The Potency result in assay [7], in [8], in [9], in assay [10], in [11] and in assay [12] was “inactive” each time. Besides, the Potency entry in assay [13] and in [14] was “inactive” throughout.

In the case of `O=C(O)CCn1c2c(c3ccccc31)C[C@H](NS(=O)(=O)c1ccc(F)cc1)CC2`, the Potency entry in assay [1], in assay [2], in assay [3], in assay [4], in [5] and in assay [6] was “inactive” in each case. Also, the Potency result in assay [7], in [8], in assay [9], in assay [10], in assay [11] and in assay [12] was “inactive” throughout. The Potency result in [13] and in assay [14] was “inactive” in each case.

As for `Cc1ncc([N+](=O)[O-])n1CCO`, the Potency entry in [1], in [2], in assay [3], in assay [4], in [5] and in assay [6] was “inactive” each time. In addition, the Potency result in assay [7], in [8], in assay [9], in assay [10], in assay [11] and in assay [12] was “inactive” in each case. The Potency result in [13] and in assay [14] was “inactive” in each case.

With `COC(c1ccccc1)(c1ccccc1)[C@H](Oc1nc(C)cc(C)n1)C(=O)O`, the Potency result in assay [1], in assay [2], in assay [3], in assay [4], in assay [5] and in assay [6] was “inactive” throughout. For the same compound, the Potency entry in assay [7], in [8], in assay [9], in [10], in [11] and in assay [12] was “inactive” in each case. Further, the Potency entry in [13] and in assay [14] was “inactive” in each case.
